# Measurements as given in PubChem BioAssay AID2100 (National Center for Advancing Translational Sciences (NCATS), 2009).
# The whole screen tested about 300,000 compounds, of which about 1,200 (0.4%) were called active. Roughly 3% stayed inconclusive and do not appear here. What follows is part of a selection rich in actives, with near analogues and random picks from the rest. Values without a mark were called inactive. Calls follow the shape of the dose curve; as a rule, active = well fitted inhibition curve with a large enough effect; inconclusive = small, poorly fitted or top-dose-only effect, or another doubt; inactive = no such curve, though single readings can be large or run the other way.
# Target: Lysosomal alpha-glucosidase (Homo sapiens) (UniProt P10253)
# Assay: qHTS Assay for Inhibitors and Activators of Human alpha-Glucosidase Cleavage of Glycogen;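 also: the screen sought inhibitors and activators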;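 as to activity change, negative = inhibition: 0% = full enzyme reaction and -100% = no-enzyme basal signal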
# Conditions: recombinant GAA, glycogen substrate, Amplex Red glucose oxidase fluorescence; series mostly up to 76.3 µM; activity change, negative = inhibition: at the top concentration
# Outline: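 Recombinant human enzyme (4 nM); glycogen substrate; 37 C, 40 min, pH 5.0. Readout: coupled glucose oxidase/Amplex Red fluorescence.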
# Potency is read from the fitted curve at half-maximal effect.
SMILES,"activity change, negative = inhibition",Potency
CCOc1ccc(-n2c(O)c(/C=N/Nc3nc(C)cc(C)n3)c3ccccc3c2=O)cc1,6.76% [at 76.4 µM],
O=C(O)c1ccccc1C(=O)Nc1ccccc1[N+](=O)[O-],-5.21% [at 76.4 µM],
CCc1nnc(SCc2c(F)cccc2Cl)c2cc3sccc3n12,8.52%,
Cn1c(=O)n(C)c2cc(CNc3ccc(N4CCOCC4)c(C(=O)O)c3)ccc21,,9.92 µM (active)
COc1ccccc1CNc1ccc(-c2nc(-c3ccccc3C)no2)cc1[N+](=O)[O-],-14.1%,
CCc1ccc(C(=O)CC2(O)C(=O)N(CCc3ccccc3)c3ccc(Br)cc32)cc1 (configuration not stated),-5.36%,
O=c1c2cccnc2n(Cc2cccc(F)c2)c(=O)n1Cc1ccccc1Cl,-5.47%,
COc1ccc(NC(=O)CSc2nc3ncccc3[nH]2)c(OC)c1,-12.5%,
CC(=O)c1ccc(NC(=O)c2nc(-c3ccc(C)cc3)n3c2CCCCC3)cc1,-23.7%,
COc1cccc(C(=O)NC(=O)Nc2ccc(-c3cc(C(F)(F)F)nn3-c3ccccc3)cc2)c1,10.7%,
C/C(=N\Nc1nc(Nc2ccccc2)nc(N2CCOCC2)n1)c1cccs1,-18.1% [at 76.4 µM],
O=C(Nc1ccc2nc(SCCOc3ccccc3Cl)sc2c1)c1ccco1,4.09%,
COc1ccc(CNC(=O)COCc2cc(-c3cccs3)on2)cc1OC,16%,
Cc1ccc(NC(=O)Nc2ccccc2)c(Br)c1,11.9% [at 76.4 µM],
Cn1sc(NC(=O)c2ccccc2)nc1=O,8.91% [at 76.4 µM],
CCN(CC)S(=O)(=O)c1cc([N+](=O)[O-])ccc1N=Nc1c(O)n(C)c2ccccc12,-1.84% [at 76.4 µM],
O=C(CN1CCN(c2ccc(O)cc2)CC1)Nc1ccc(-c2ccccc2)cc1,,10 µM (active)
Cc1csc(NC(=O)Nc2ccccc2[N+](=O)[O-])n1,-2.5% [at 76.4 µM],
CSc1nc(Nc2ccc(F)cc2)cc(-c2ccccc2)n1,-15%,
COC(=O)c1cc(NC(=O)c2ccco2)ccc1N1CCOCC1,10.8% [at 76.4 µM],
Cc1ccc(-c2cc(N)n(Cc3cccc(Cl)c3)n2)cc1,-10.6%,
COc1ccc(NC(=O)c2sc(N)nc2-c2ccccc2)cc1,3.8% [at 76.4 µM],
O=[N+]([O-])c1cc(-c2nc(-c3ccccc3)no2)ccc1NCc1ccco1,-4.02%,
CCOc1ccc(N(CC)C(=O)c2noc3c2COc2ccc(C)cc2-3)cc1,-9.78%,

SMILES,"activity change, negative = inhibition",Potency
Oc1ccc(N2CCN(C(=S)NCc3ccccc3)CC2)cc1,,3.16 µM (active)
COc1cc(Nc2nc(-c3ccc(OC)c(OC)c3)nc3ccccc23)cc(OC)c1,2.34%,
COc1ccc2[nH]c3c(c2c1)CCN(C(=O)CCC1CCCC1)C3c1ccc(F)cc1 (configuration not stated),-9.42%,
Cc1oc(-c2ccccc2)nc1Cn1c(SCc2cccc(C(F)(F)F)c2)nc2cccnc21,-9.3%,
C=CCNC(=S)NNc1ncnc2sc3c(c12)CC(C)(C)OC3,,11.2 µM (active)
O=C(O)/C=C/C(=O)NNc1ccc([N+](=O)[O-])cc1,,14 µM (active)
CCOc1ccc(N/C=C/C(=O)c2cc(OC)c(OC)c(OC)c2)cc1,-23.1%,
COC(=O)c1cccc(Cn2nnc3sc4c(c3c2=O)CCC(C(C)(C)C)C4)c1 (configuration not stated),7.54%,
CC(=O)c1c(C)n(S(=O)(=O)c2ccc(Cl)cc2)c2ccc(NS(=O)(=O)c3ccc(Cl)cc3)cc12,-15.1%,
O=C(CSc1nc(-c2cccc(F)c2)[nH]c1-c1ccccc1)Nc1ccc2c(c1)OCO2,-11.3%,
CN(CC(=O)Nc1cccc(C(F)(F)F)c1)S(=O)(=O)c1cccs1,8.76%,
CCN(CC)S(=O)(=O)c1cc([N+](=O)[O-])ccc1NNC(=O)Nc1ccccc1,,28.2 µM (active)
C/C(=N\Nc1nc2ccccc2[nH]1)c1cccs1,,25.1 µM (active)
CC1CCN(c2nc3ccc(C(=O)N4CCN(c5ccccc5)CC4)cc3s2)CC1,-11.9%,
Nc1ccc(Nc2ccccc2)cc1,-24.5% [at 76.4 µM],
CC(CC(=O)N1CCN(c2ccccc2)CC1)c1ccccc1 (configuration not stated),7.33% [at 76.4 µM],
CCOc1ccc(C2CC(=O)c3c([nH]c(C(=O)OCc4ccccc4)c3C)C2)cc1 (configuration not stated),8.54%,
O=C(Nc1ccccc1-c1nc2ccccc2[nH]c1=O)c1cccs1,-0.0999%,
N#C/C=C\Oc1ccc(Cl)cc1N,,9.92 µM (active)
CCn1cc(C(=O)NCCc2ccccc2)c(=O)c2cc(S(=O)(=O)N3CCCCCC3)ccc21,0.975%,
CCOc1ccc(N/C=C/C(=O)c2ccccc2)cc1,-14.9%,
Nc1ccc(-c2nnc(-c3ccccc3)o2)cc1,-7.39%,
CC(Nc1ccc(-c2nc(-c3ccco3)no2)cc1[N+](=O)[O-])c1ccccc1 (configuration not stated),-6.17%,
COc1ccc(Cn2c(=O)n(-c3ccccc3C)c(=O)c3c4c(sc32)CN(C(C)=O)CC4)cc1,-9.25%,

SMILES,"activity change, negative = inhibition",Potency
CCOc1ccc(-n2c(O)c(/C=N/c3ccnn3Cc3ccncc3)c3ccccc3c2=O)cc1,11.4% [at 76.4 µM],
Cc1csc(NC(=O)NC2(C(F)(F)F)Oc3ccccc3O2)n1,,8.84 µM (active)
COc1ccc(C(=O)NN(C)c2nc(-c3ccccc3)cc(C)c2S(C)(=O)=O)cc1,-3.35% [at 76.4 µM],
O=[N+]([O-])c1ccc(O)c(/C=N/Nc2ccccc2[N+](=O)[O-])c1,6.62% [at 76.4 µM],
Cc1ccc(Nc2ccccc2N)cc1,,50.1 µM (active)
Cc1[nH]n(-c2cccc(Cl)c2)c(=O)c1/C=N/n1c(C)nc2ccccc2c1=O,-5.44% [at 76.4 µM],
COc1ccc(-c2cc(=O)c3c(O)cc(O[C@@H]4O[C@H](CO[C@@H]5O[C@@H](C)[C@H](O)[C@@H](O)[C@H]5O)[C@@H](O)[C@H](O)[C@H]4O)cc3o2)cc1O,9.26%,
COc1ccccc1C1=Nc2cccc3cccc(c23)N1,,17.6 µM (active)
CCOC(=O)COc1cc(O)c2c(=O)cc(-c3ccccc3)oc2c1,-11.3% [at 76.4 µM],
CC(C)Cn1c(=O)c2ccccc2n2c(CCC(=O)N3CCN(c4cccc(Cl)c4)CC3)nnc12,11.2%,
COc1ccc(Cl)cc1NC(=O)CSc1nc(-c2cccs2)cc(C(F)(F)F)n1,12.5%,
O=c1c2ccccc2ncn1/N=C/c1ccccc1,7.31% [at 76.4 µM],
Cc1ccc(S(=O)(=O)CC(=O)Nc2c(C)n(C)n(-c3ccccc3)c2=O)cc1,4.27% [at 76.4 µM],
CCOc1ccc(-n2c(O)c(/C=N/Nc3nnc(C)c(=O)[nH]3)c3ccccc3c2=O)cc1,,39.8 µM (active)
C=CCNc1scc(-c2ccccc2)[n+]1CC=C,5.77% [at 76.4 µM],
CC1=Nc2cc(C(=O)N3CCC(C)CC3)ccc2Sc2ccc(Cl)cc21,-8.37%,
O=[N+]([O-])c1ccc(N2CCN(c3ccc(O)cc3)CC2)c(Cl)c1,,10 µM (active)
CCCCN1C(=O)c2[nH]nc(-c3ccccc3O)c2C1c1cccc(OCc2ccccc2)c1 (configuration not stated),-8.47%,
CCC(C)NC(=O)C1c2ccccc2Oc2ccccc21 (configuration not stated),19.6% [at 76.4 µM],
COc1cccc(NC(=O)N(Cc2cn(C)c3ccccc23)C2CCCCCC2)c1,4.58%,
Cc1c(C(=O)N2CCCC2)oc2c1-c1nn(CC(=O)NCc3ccc(OC(C)C)cc3)cc1CC2,-1.91%,
CCOc1ccccc1C(=O)NC1(C(F)(F)F)NC(=O)N(CCc2ccc(OC)c(OC)c2)C1=O (configuration not stated),-2.56%,
CCOc1ccc(N(CC)S(=O)(=O)N2CCCC(C(=O)Nc3ccc(C(C)=O)cc3)C2)cc1 (configuration not stated),-13.1%,
COc1ccc2c(c1)Cc1sc(NC(=O)c3ccccc3Br)nc1-2,-9.29%,
